# Structures can show the parent of a compound that is named as a salt. Values without a mark were called inactive.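 The calls were made as follows: active = log2 fold change beyond 2 SD from the library mean after excluding viability outliers; inactive = within 2 SD.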
# Molecular target: PARP1 L713F-nLuc biosensor (HCT116) (UniProt P09874)
# Assay: PARP1 L713F-nLuc/akaLuc ratio relative to DMSO control (biosensor stabilization) (fold change); higher = more PARP1 biosensor stabilization (target engagement / stabilizer), active = hit call of the paper
# Settings: stock concentration (mM; final µM = stock mM x 1): 10; 24 h
# Sequence of PARP1 L713F-nLuc biosensor (HCT116) (P09874 whole entry L713F, looked up): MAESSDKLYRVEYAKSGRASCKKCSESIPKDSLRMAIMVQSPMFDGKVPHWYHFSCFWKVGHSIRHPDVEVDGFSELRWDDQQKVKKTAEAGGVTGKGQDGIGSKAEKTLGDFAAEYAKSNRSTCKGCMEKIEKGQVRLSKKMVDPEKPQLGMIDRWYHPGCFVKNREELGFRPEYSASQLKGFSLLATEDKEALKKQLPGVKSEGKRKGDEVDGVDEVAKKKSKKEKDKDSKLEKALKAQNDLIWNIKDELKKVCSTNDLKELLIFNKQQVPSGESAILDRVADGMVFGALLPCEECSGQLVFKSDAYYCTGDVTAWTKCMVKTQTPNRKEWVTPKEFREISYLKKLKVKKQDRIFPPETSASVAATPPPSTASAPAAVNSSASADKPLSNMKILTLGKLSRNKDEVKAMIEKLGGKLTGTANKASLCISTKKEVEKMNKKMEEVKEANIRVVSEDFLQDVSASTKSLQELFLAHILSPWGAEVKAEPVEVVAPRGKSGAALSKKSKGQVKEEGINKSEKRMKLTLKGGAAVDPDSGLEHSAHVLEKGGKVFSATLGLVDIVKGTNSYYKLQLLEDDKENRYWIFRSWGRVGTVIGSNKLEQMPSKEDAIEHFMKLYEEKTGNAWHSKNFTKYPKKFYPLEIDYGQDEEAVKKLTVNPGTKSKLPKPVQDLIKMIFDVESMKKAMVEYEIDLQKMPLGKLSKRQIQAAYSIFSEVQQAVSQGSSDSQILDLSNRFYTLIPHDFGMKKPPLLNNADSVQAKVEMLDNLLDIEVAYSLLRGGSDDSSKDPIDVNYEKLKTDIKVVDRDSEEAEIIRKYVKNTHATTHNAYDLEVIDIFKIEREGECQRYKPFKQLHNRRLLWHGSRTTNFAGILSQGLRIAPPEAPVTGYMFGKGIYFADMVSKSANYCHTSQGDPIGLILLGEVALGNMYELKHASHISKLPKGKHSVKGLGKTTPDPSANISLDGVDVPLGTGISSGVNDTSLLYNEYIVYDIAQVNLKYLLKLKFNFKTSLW
row,Structure (SMILES),PARP1 L713F-nLuc/akaLuc ratio
1,CN1CC[C@@H](NC(=O)Nc2ccc(C#N)cc2)C[C@@H]1c1nc2ccccc2[nH]1,0.89
2,Cn1cc(Nc2nccc(N3C[C@H]4CC[C@@H](C3)N4C(=O)[C@@H]3CC3(F)F)n2)cn1 [Brepocitinib (P-Tosylate)],0.619
3,"Cc1c(C(=O)Nc2ccc(N3C[C@@H](C)O[C@@H](C)C3)nc2)cccc1-c1ccc(OC(F)(F)F)cc1 [Sonidegib (Erismodegib, NVP-LDE225)]",0.652
4,CC(C)c1c(-c2cnn(C(C)(C)C)c2)nc2c(C#N)c[nH]n2c1=O,1.58
5,O=[N+]([O-])c1c(Nc2cc(F)cc(Cl)c2)ccc2nonc12,1.45
6,Cc1cccc(-c2[nH]c(CNc3ccccc3F)nc2-c2ccc3ncnn3c2)n1 [Vactosertib ?(TEW-7197)],1.18
7,N=C(N)NC(=N)NCCc1ccccc1 [Phenformin (hydrochloride)],0.696
8,CNCCN1CCC(OCc2ccccc2)CC1,0.908
9,Cc1cc(CN2CCN(c3c(Br)cnc4nc(-c5ccc(N6CCN(C)CC6)cc5)[nH]c34)CC2)no1,1.37
10,COc1ccc(-n2c(SCCCN3C(=O)c4cccc5cccc(c45)C3=O)nnc2-c2ccncc2)cc1,0.933
11,Cc1cc(C)c(CNC(=O)c2cc(Cl)c3c(c2C)O[C@@](C)([C@H]2CC[C@H](N(C)C)CC2)O3)c(=O)[nH]1 [Valemetostat (tosylate)],1.05

# — the supplement of paper PMC11624193, “Coupling cellular drug-target engagement to downstream pharmacology with CeTEAM” (Nature Communications, 2024)
